Bioassay records: PubChem BioAssay, several laboratories
PrPC surface inh: inhibitors of human cell surface prion protein PrPC. P04156. TR-FRET read-out. inhibition, % at 13.8 µM. AID 720596. actives 0.43% (n = 370,000); in the data active = inhibition above about 24%; also: 0% = median of the test wells and 100% = reference compound wells
Mtb FBA inh: Mtb fructose-bisphosphate aldolase inhibition. inhibition, % at 1 µM. purified M. tuberculosis FBA, fluorescence read-out. P9WQA3. AID 588726. actives 2.3% (n = 360,000); in the data active = inhibition above about 27%;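 also: 0% = vehicle and 100% = reference inhibitor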
Target sequence (P9WQA3 whole entry, looked up): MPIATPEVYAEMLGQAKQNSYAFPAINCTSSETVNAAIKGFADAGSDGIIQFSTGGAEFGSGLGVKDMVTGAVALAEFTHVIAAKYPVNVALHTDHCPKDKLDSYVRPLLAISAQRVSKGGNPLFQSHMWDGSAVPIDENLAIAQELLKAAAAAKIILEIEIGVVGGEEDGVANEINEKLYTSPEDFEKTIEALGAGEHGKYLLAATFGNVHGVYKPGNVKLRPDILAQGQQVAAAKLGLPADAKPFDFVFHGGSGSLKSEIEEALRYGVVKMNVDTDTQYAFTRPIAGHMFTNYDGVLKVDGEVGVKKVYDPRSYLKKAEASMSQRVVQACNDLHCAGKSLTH
BJeLR viability: BJeLR cell viability loss; inhibition, % (no concentration beside the values); BJeLR (HRASV12) viability, CellTiter-Glo ATP luminescence, 48 h; AID 1554; actives 0.17% (n = 300,000); in the data active = inhibition above about 50%; inconclusive = no clear call, values can overlap the other calls
GDH-TPI counter: counter-screen for M. tuberculosis FBA inhibitors: GDH-TPI coupled enzymes. GDH-TPI coupled enzyme counterscreen, NADH absorbance. inhibition, % at 4.8 µM. actives 1.2% (n = 360,000). AID 588335; in the data active = inhibition above about 30%;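 also: 0% = DMSO wells and 100% = wells lacking the enzyme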
PrP UTR inh: suppresses PrP 5' UTR mRNA reporter expression | actives 0.35% (n = 340,000) | cell-based PrP 5' UTR mRNA reporter, plate reader | inhibition, % (no concentration beside the values) | AID 488862; in the data active = inhibition above about 52%; also: 0 = median of the neutral control wells
PfHsp40 rescue: compounds rescuing yeast from Plasmodium falciparum HSP40 toxicity. actives 0.68% (n = 340,000). AID 504582. S. cerevisiae expressing PfHsp40, growth rescue, ATP luminescence. growth rescue, % at 12.5 µM; in the data active = growth rescue above about 28%, passing the limit was not always enough; inconclusive = no clear call, values can overlap the other calls;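 also: yeast W303a lacking pdr1 and pdr3 grown in galactose medium; growth measured after three days at 30 °C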
* marks the source's active call; other numbers are inactive results; ? = inconclusive; / = not tested or not shown; + = active, no number. Compounds with a hit are over-represented: about 4.5% of the library has one in this group of screens.

SMILES	PrPC surface inh	Mtb FBA inh	BJeLR viability	GDH-TPI counter	PrP UTR inh	PfHsp40 rescue
N#CC(C#N)=C1C=CC=CN1/C(=C\c1ccco1)C(=O)c1ccc(-c2ccccc2)cc1	2	2	/	27	-8	56*
Cc1cc(C(=O)CSc2nnc(-c3ccccc3)n2-c2ccccc2)c(C)n1-c1ncn[nH]1	2	-3	0	4	4	0
CCOC(=O)c1cc2c(=O)n3ccccc3nc2n(Cc2ccco2)c1=NC(=O)c1ccc(OC)cc1	-12	115*	/	11	-20	-1
CCCCNC(=O)c1nc(-c2ccncc2)oc1-c1ccccc1	4	+	/	/	/	/
CCN1CCN(c2ncnc3c2sc(=S)n3-c2ccccc2)CC1	-2	2	-6	39*	-4	0
Cc1c(C)c2c(OCC(=O)Nc3cccnc3)cc3c(c2oc1=O)CCC(C)(C)O3	1	7	3	6	-22	-1
Cn1ccc(C(=O)N/N=C/c2cccnc2)n1	0	-4	7	-12	-6	0
Cc1nn(-c2ccccc2)c2sc(-c3n[nH]c(=S)o3)cc12	-5	+	-2	42*	-4	1
CN(C)CCCN(C(=O)/C=C/c1cccs1)c1nc2c(F)cccc2s1	-13	-4	20	37*	-14	3
O=C(NCc1cccs1)O[C@H]1CC[C@@]23CCCN2C(=O)CCC[C@H]3C1	3	/	/	/	/	/
N#C/C(=C(/O)COC(=O)Cc1c[nH]c2ccccc12)c1nc2ccccc2[nH]1	-2	-7	5	18	-6	80*
Cc1ccccc1/C=C1\OC(=O)c2ccccc21	-2	17	-3	26	-16	1
COc1ccc2[nH]c(=O)c(CN(Cc3ccco3)Cc3nnnn3Cc3ccccc3)cc2c1	-9	10	10	5	-7	-2
CC(Oc1ccc2c3c(c(=O)oc2c1)CCC3)C(=O)NC1CCN(Cc2ccccc2)CC1 (stereo unspecified)	3	22	4	10	12	0
O=S1(=O)Cc2cc3ccccc3cc2C1	3	-3	1	-2	-13	1
Cc1ccc(S(=O)(=O)/N=C2/C=C(Sc3ncn[nH]3)C(=O)c3ccccc32)cc1	/	-3	/	11	-39	119*
CC(/C=N/n1c(-c2cc(C)[nH]n2)n[nH]c1=S)=C\c1ccco1	-2	-1	-11	12	-19	-1
COc1ccccc1CCCNC(=O)C1CCC(=O)N(CCc2cccc(F)c2)C1 (stereo unspecified)	4	-1	0	2	-7	1
CCOc1ccc(/C=N/Nc2nc(=O)[nH]nc2C)cc1OC	3	-4	-3	33*	-14	-1
COCCCNC(=O)/C(=C\c1cccn1C)NC(=O)c1cccs1	-7	3	-3	34*	-9	-1
Cc1nc(SCC(=O)O)c2oc3ccccc3c2n1	-2	1	3	8	-24	-1
Cc1ccc(/C(O)=C2\C(=O)C(=O)N(C)C2c2ccc(Br)cc2)cc1 (stereo unspecified)	0	1	-2	-3	-7	-1
CCOC(=O)c1ccc2[nH]c(C)c(CCC(C)=O)c(=O)c2c1	1	20	9	21	-16	6
O=C1Nc2ccccc2/C1=C/c1cnc[nH]1	-17	-6	-4	31*	10	-1
CCOc1ccc(/C=N/n2nnnc2N)cc1OCC	-11	6	2	31*	-2	-1
SMILES	PrPC surface inh	Mtb FBA inh	BJeLR viability	GDH-TPI counter	PrP UTR inh	PfHsp40 rescue
O=C(O)C1Cc2[nH]cnc2C(c2ccc(F)cc2)N1 (stereo unspecified)	0	-2	-10	-6	-40	61*
C=CCOc1c2ccc(C(=O)NCc3ccc(OC)cc3)cc2nn1C	-1	15	-6	-2	-34	-2
COc1cc2c(cc1OC)CN(CC(=O)Nc1ccc(F)cc1)C(C(=O)O)C2 (stereo unspecified)	-8	-1	-5	-5	-14	35*
Oc1c(CNc2ccccc2)cc(COCc2ccccc2)c2cccnc12	3	0	/	6	-1	53*
Cc1ccccc1-c1cccc2c3c([nH]c12)[C@@H]1C[C@H]2[C@@H](CN1CC3)[C@H](C)ON2C	-9	/	/	/	/	/
CC(C)OCCCn1c(=NC(=O)c2cccs2)c(C#N)cc2c(=O)n3ccccc3nc21	-21	+	1	4	/	/
Cc1ccsc1C(=O)N/N=C/c1ccc2c(c1)OCO2	-8	-2	34	36*	-24	-1
CCCOc1ccc(C2C(C(=O)OC)=CN(CCOC)C=C2C(=O)OC)cc1	0	+	1	-3	-15	-1
S=C(Nc1ccccc1I)OC1CCC12CCC(c1ccccc1)CC2 (stereo unspecified)	5	/	/	/	/	/
CN(C)C(=O)c1cccc(-c2cnc3cccnn23)c1	-6	132*	/	11	/	/
C=COC(=O)c1sc2nc(C)cc(C)c2c1N	-4	134*	-9	1	-35	0
CCc1cc(C(=O)Cc2nc3ccccc3[nH]2)c(O)cc1O	-2	10	-3	39*	-5	-1
O=C1CCC[C@H]2C[C@H](NCc3cccnc3)CC[C@]23CCCN13	-4	/	/	/	/	/
COc1ccc(/C=N/NC(=O)c2ccc(C)nc2)cc1O	-7	1	-5	33*	1	0
COc1cc(C)ccc1OCCOc1ccccc1Cl	0	118*	5	-5	-67	4
COC(=O)C1CN(Cc2cn(CCOC(C)=O)nn2)CCS(=O)(=O)N1Cc1ccccc1 (stereo unspecified)	8	/	/	/	/	/
COC(=O)c1[nH]c2c(c1C)C(=O)CC(c1ccc(OC)c(OC)c1)C2 (stereo unspecified)	3	1	-2	-1	6	0
O=C(O)c1cccc(-c2ccc(/C=N/n3cnnc3)o2)c1	-12	19	-1	35*	-39	-1
Cc1cc(S(=O)(=O)NCC(C)C)ccc1OCC(=O)NCC1CCCO1 (stereo unspecified)	3	0	-7	-12	1	-1
CCN1C(=O)[C@@H]2C(C(=O)c3cnccn3)=NN[C@@H]2C1=O	-10	-1	-9	32*	-20	0
c1ccc(Nc2nnc(-c3cccc4ccccc34)o2)cc1	1	4	-7	13	/	/
Cc1ccc(C(C)NC(=S)NC2CCCCC2)cc1C (stereo unspecified)	13	0	1	1	-4	-1
O=C(CN1C(=O)S/C(=C\c2ccc(F)cc2)C1=O)NC1C=CS(=O)(=O)C1 (stereo unspecified)	-4	1	11	33*	-11	1
CC1(c2nnnn2Cc2ccccc2)CCCCC(=O)N1Cc1cccs1 (stereo unspecified)	-4	/	/	/	/	/
